ABHD5 PLIN5 PPI = inhibitors of human ABHD5-perilipin-5 interaction. Split G. princeps luciferase complementation, luminescence, 4 h. inhibition, % at 4 µM. 360,000 compounds, 0.78% hits. AID 602281;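 active = inhibition above the mean inhibition across every tested compound plus 3 SD, cut at about 22% in these data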
Target sequence (Q00G26 whole entry, looked up): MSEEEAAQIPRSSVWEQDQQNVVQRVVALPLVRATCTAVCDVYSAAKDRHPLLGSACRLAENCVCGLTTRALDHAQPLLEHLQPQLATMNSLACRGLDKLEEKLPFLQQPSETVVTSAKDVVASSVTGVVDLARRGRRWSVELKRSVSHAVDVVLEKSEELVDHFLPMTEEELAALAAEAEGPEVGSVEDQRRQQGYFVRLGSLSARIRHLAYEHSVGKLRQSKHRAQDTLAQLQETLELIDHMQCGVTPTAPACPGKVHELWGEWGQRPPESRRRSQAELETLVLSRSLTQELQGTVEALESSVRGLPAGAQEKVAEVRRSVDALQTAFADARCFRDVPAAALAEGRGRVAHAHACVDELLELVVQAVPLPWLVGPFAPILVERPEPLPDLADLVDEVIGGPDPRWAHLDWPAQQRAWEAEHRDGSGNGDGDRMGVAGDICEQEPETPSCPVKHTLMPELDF
Target sequence (Q8WTS1 whole entry, looked up): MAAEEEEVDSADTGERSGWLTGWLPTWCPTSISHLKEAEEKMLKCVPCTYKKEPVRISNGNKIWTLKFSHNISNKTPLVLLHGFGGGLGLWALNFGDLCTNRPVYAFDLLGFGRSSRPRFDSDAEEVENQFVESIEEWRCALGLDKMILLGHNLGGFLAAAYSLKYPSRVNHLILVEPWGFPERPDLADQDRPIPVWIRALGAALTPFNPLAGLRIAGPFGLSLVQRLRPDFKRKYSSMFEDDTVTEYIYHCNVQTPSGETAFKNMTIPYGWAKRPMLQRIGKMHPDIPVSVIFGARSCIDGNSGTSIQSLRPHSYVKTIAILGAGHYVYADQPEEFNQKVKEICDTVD
PAX8 inh HTS = lowers PAX8-driven luciferase in RMG-I cells. RMG-I TPO-luciferase reporter, SteadyGlo, 24 h. inhibition, % at 12.6 µM. AID 652154. 360,000 compounds, 1.2% hits;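 active = mean replicate inhibition at least 60% with every replicate also reaching 60%; inconclusive = only one of the two criteria is met; inactive = mean below 60% and not all replicates reaching 60%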;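 also: luciferase light reporting Pax8 driven TPO promoter activity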
Peg3 prom inh = Peg3 promoter activity inhibition; HeLa PEG-Prom luciferase reporter, luminescence, overnight; inhibition, % at 20 µM; 360,000 compounds, 1.7% hits; AID 588405;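 active = inhibition of at least 50% at 20 µM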
Shn3 inh set2 = Schnurri-3 reporter inhibition in Clone20 osteoblasts. Clone20 osteoblast Shn3 3'UTR firefly luciferase, 24 h. inhibition, % at 12.5 µM. 360,000 compounds, 0.52% hits. AID 588674;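 active = mean inhibition of at least 75% with every replicate also reaching 75%; inconclusive = mean inhibition at least 75% but some replicate below; inactive = mean inhibition below 75%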
TRPM1 prom inh = MITF TRPM1 promoter inhibition in SK-MEL-5 cells. SK-MEL-5 TRPM1 promoter luciferase, 24 h. inhibition, % at 12.5 µM. 330,000 compounds, 0.83% hits. AID 488899;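 active = mean inhibition across replicates of 60% or more, whatever share of single replicates reaches that level; inconclusive = some that reach 60%, reason not given; inactive = mean inhibition across replicates below 60%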
EWS-Fli block = blocks EWS/Fli oncoprotein-driven transcription; A673 NR0B1-luciferase reporter, viability-normalised; inhibition, % at 12.6 µM; 350,000 compounds, 0.67% hits; AID 651661;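 active = mean inhibition of at least 50% after viability correction, with every replicate also passing that limit; inconclusive = mean reaches 50% but only one of two replicates passes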;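 also: firefly luciferase signal divided by Alamar Blue viability fluorescence both relative to DMSO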
Numbers stand for hits. Hits are enriched below; roughly 3% of the tested compounds scored in any of these assays.

CCc1ccc(C2=NN(c3ccc(S(N)(=O)=O)cc3)C(c3ccc(F)cc3)C2)cc1 (stereo not drawn) was read as ABHD5 PLIN5 PPI inactive, Peg3 prom inh 67.0, Shn3 inh set2 inactive and TRPM1 prom inh inactive.
CS(=O)(=O)c1ccc(CNC(=O)C2(C(F)(F)F)CC(CCCO)CCCO2)cc1 (stereo not drawn) was read as PAX8 inh HTS inactive and EWS-Fli block 59.
`CCN1CCN(c2ccc(NC(=O)c3ccc(Br)o3)cc2)CC1` gave ABHD5 PLIN5 PPI inactive, PAX8 inh HTS inactive, Peg3 prom inh inactive, Shn3 inh set2 inactive and TRPM1 prom inh inactive.
Screening COc1ccc(C(=O)NNC(=S)NC(=O)/C=C/c2cccs2)cc1 returned ABHD5 PLIN5 PPI inactive, PAX8 inh HTS inactive, Peg3 prom inh inactive, Shn3 inh set2 inactive, TRPM1 prom inh inactive and EWS-Fli block inactive.
`c1cn2c(NC3CCCCC3)c(-c3ccc(SC4CCCCC4)cc3)nc2cn1` gave ABHD5 PLIN5 PPI inactive, PAX8 inh HTS inactive, Peg3 prom inh inactive, Shn3 inh set2 inactive, TRPM1 prom inh inactive and EWS-Fli block inactive.
Screening C[C@H]1CCCCO[C@@H](CN(C)Cc2ccc(C(F)(F)F)cc2)[C@@H](C)CN([C@@H](C)CO)C(=O)c2cc(NS(=O)(=O)c3cn(C)cn3)ccc2O1 returned EWS-Fli block inactive.
Screening NC(=O)[C@@H]1CC2(CC(c3cccc(NC(=O)CC(c4ccccc4)c4ccccc4)c3)=NO2)CN1C(=O)COc1ccc(Cl)cc1 (stereo partly drawn) returned ABHD5 PLIN5 PPI inactive, PAX8 inh HTS 77, Peg3 prom inh inactive, Shn3 inh set2 inactive, TRPM1 prom inh inactive and EWS-Fli block inactive.
For Cc1ccc2nc(-c3ccc(NC(=S)NC(=O)C(C)C)cc3)sc2c1 the results were ABHD5 PLIN5 PPI inactive, Peg3 prom inh inactive, Shn3 inh set2 inactive, TRPM1 prom inh inactive and EWS-Fli block inactive.
`Cc1cc(SCC(=O)N/N=C/c2ccc(O)cc2O)nc2ccccc12` gave ABHD5 PLIN5 PPI inactive, PAX8 inh HTS inactive, Peg3 prom inh 54, Shn3 inh set2 92, TRPM1 prom inh inactive and EWS-Fli block inactive.
Screening O=C1Nc2cc(C(=O)NCCCN3CCCC3)ccc2S/C1=C/c1ccccc1F returned ABHD5 PLIN5 PPI inactive, PAX8 inh HTS inactive, Peg3 prom inh inactive, Shn3 inh set2 inactive, TRPM1 prom inh inactive and EWS-Fli block inactive.
Screening COc1ccc(-c2nn(-c3ccccc3)cc2C(=O)n2nnc3ccccc32)cc1 returned ABHD5 PLIN5 PPI inactive, Peg3 prom inh 56, Shn3 inh set2 inactive and TRPM1 prom inh inactive.
Screening COC(=O)c1ccc(CCc2cc(O)ccc2O)cc1 returned ABHD5 PLIN5 PPI 42.1, Peg3 prom inh inactive, Shn3 inh set2 inactive and TRPM1 prom inh inactive.
COc1ccc2c3c([nH]c2c1)[C@@H](CO)N(Cc1nccs1)CC31CN(Cc2ccncc2)C1 was read as EWS-Fli block inactive.
O=C(Nc1ccc(F)cc1)N1CC(=O)N2[C@H](C1)[C@H](c1ccc(C#Cc3ccc(F)cc3)cc1)[C@@H]2CO was read as PAX8 inh HTS 68 and EWS-Fli block inactive.
`COc1ccc(S(=O)(=O)N2c3ccccc3OCC2C)cc1` (stereo not drawn) gave ABHD5 PLIN5 PPI inactive, PAX8 inh HTS inactive, Peg3 prom inh inactive, Shn3 inh set2 inactive, TRPM1 prom inh inactive and EWS-Fli block 74.
For CC(=O)N1CCCCN2[C@H](C1)[C@@H](c1ccc(-c3cccc(C)c3)cc1)[C@@H]2CO the results were PAX8 inh HTS inactive and EWS-Fli block inactive.
`O=C(OCc1ccccc1)N(CCCCN(CCCNCc1ccccc1)C(=O)OCc1ccccc1)CCCNCc1ccccc1` gave ABHD5 PLIN5 PPI inactive, PAX8 inh HTS 98, Peg3 prom inh 108, Shn3 inh set2 99, TRPM1 prom inh 97 and EWS-Fli block inconclusive.
For Cc1cc(C)c(CN2CCN(C(=O)Cn3cnc(C(=O)Nc4ccc(C)c(C)c4)n3)CC2)c(C)c1 the results were ABHD5 PLIN5 PPI inactive, PAX8 inh HTS inactive, Peg3 prom inh 86, Shn3 inh set2 inactive, TRPM1 prom inh inactive and EWS-Fli block inactive.
Cc1nc(SCC(=O)N(C)C2(C#N)CCCCC2)c2ccccc2n1 was read as ABHD5 PLIN5 PPI inactive, PAX8 inh HTS 62, Peg3 prom inh inactive, Shn3 inh set2 inactive, TRPM1 prom inh inactive and EWS-Fli block inactive.
For COc1ccc(N(C)S(=O)(=O)c2cccc(C(=O)Nc3nc4ccccc4[nH]3)c2)cc1 the results were ABHD5 PLIN5 PPI inactive, PAX8 inh HTS inactive, Peg3 prom inh inactive, Shn3 inh set2 inactive, TRPM1 prom inh inactive and EWS-Fli block inactive.
Screening CC(=O)NC(=C(Cl)Cl)S(=O)(=O)c1ccccc1 returned ABHD5 PLIN5 PPI inactive, PAX8 inh HTS inactive, Peg3 prom inh inactive, Shn3 inh set2 inactive, TRPM1 prom inh inactive and EWS-Fli block inactive.
CCCC(=O)N1CCN(c2ccc(NC(=O)c3ccc([N+](=O)[O-])o3)cc2)CC1 was read as ABHD5 PLIN5 PPI inactive, PAX8 inh HTS 90.4, Peg3 prom inh 100.2, Shn3 inh set2 inactive, TRPM1 prom inh 89.5 and EWS-Fli block 58.0.
COCC(=O)Nc1ccc2c(c1)OC[C@@H](C)N(Cc1cc(F)ccc1F)C[C@H](C)[C@H](OC)CN(C)C2=O was read as PAX8 inh HTS inactive and EWS-Fli block inactive.
C[C@@H]1CN([C@@H](C)CO)C(=O)Cc2cc(NC(=O)Nc3ccc4c(c3)OCO4)ccc2O[C@@H]1CN(C)S(C)(=O)=O was read as PAX8 inh HTS inactive and EWS-Fli block inactive.
`COc1ccccc1-c1cc(C(F)(F)F)nc(S(=O)(=O)CCCC(=O)Nc2cc(C)on2)n1` gave ABHD5 PLIN5 PPI inactive, Peg3 prom inh 106, Shn3 inh set2 97 and TRPM1 prom inh 96.
Cc1ccc(C)c(S(=O)(=O)N2CCCC2CNC(=O)C(=O)Nc2ccccc2)c1 (stereo not drawn) was read as ABHD5 PLIN5 PPI inactive, PAX8 inh HTS inactive, Peg3 prom inh inactive, Shn3 inh set2 inactive and EWS-Fli block inactive.
O=S(=O)(c1ccccc1F)N1CCCCN2[C@H](CO)[C@H](c3ccc(-c4cccnc4)cc3)[C@H]2C1 was read as PAX8 inh HTS inactive.
Screening CN(C)CC(=O)N1CCCCN2[C@H](CO)[C@H](c3ccc(/C=C/c4ccccc4)cc3)[C@H]2C1 returned PAX8 inh HTS 78.1 and EWS-Fli block inactive.
Screening NC(=O)CC(NC(=O)Cc1ccc(Br)cc1)c1ccc(N2CCC(Cc3ccccc3)CC2)c([N+](=O)[O-])c1 (stereo not drawn) returned ABHD5 PLIN5 PPI inactive, PAX8 inh HTS inactive, Peg3 prom inh 51.4, Shn3 inh set2 inactive, TRPM1 prom inh inactive and EWS-Fli block inactive.
O=c1c2ccc(F)cc2sn1-c1ccccc1 was read as ABHD5 PLIN5 PPI 71.7, PAX8 inh HTS inactive, Peg3 prom inh inactive, Shn3 inh set2 inactive and EWS-Fli block inactive.
`O=C(Nc1ccccn1)c1cc(-c2cccnc2)nc2ccc(Br)cc12` gave ABHD5 PLIN5 PPI inactive, PAX8 inh HTS inactive, Peg3 prom inh 56, Shn3 inh set2 inactive, TRPM1 prom inh inconclusive and EWS-Fli block inactive.
`C[C@H](NC(=O)C[C@@H]1C[C@H]2c3cc(NC(=O)Nc4ccc(C(F)(F)F)cc4)ccc3O[C@H]2[C@H](CO)O1)c1ccccc1` gave PAX8 inh HTS inactive and EWS-Fli block inactive.
For Cc1cccc(NC(=O)c2ccc([N+](=O)[O-])o2)c1C the results were ABHD5 PLIN5 PPI inactive, PAX8 inh HTS inconclusive, Peg3 prom inh inactive, Shn3 inh set2 inactive, TRPM1 prom inh inactive and EWS-Fli block inactive.

Screens as filed in PubChem BioAssay.
